Hit rate of the full screen: of about 310,000 compounds, about 14,000 (4.5%) showed an effect of 50% or more. The effect is printed as a negative number. The list comes from a sample in which strong results are over-represented; it also holds similar structures and randomly drawn compounds.
Biological target: human ether-à-go-go-related gene (hERG) potassium channel (human, UniProt Q12809)
Experiment: primary screen, population patch clamp on CHO cells stably expressing hERG; higher = less effect of the substance
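Further: peak tail current of the secondary pulse compared with the same well before compound.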

human ether-à-go-go-related gene (hERG) potassium channel, sequence (Q12809 whole entry, looked up): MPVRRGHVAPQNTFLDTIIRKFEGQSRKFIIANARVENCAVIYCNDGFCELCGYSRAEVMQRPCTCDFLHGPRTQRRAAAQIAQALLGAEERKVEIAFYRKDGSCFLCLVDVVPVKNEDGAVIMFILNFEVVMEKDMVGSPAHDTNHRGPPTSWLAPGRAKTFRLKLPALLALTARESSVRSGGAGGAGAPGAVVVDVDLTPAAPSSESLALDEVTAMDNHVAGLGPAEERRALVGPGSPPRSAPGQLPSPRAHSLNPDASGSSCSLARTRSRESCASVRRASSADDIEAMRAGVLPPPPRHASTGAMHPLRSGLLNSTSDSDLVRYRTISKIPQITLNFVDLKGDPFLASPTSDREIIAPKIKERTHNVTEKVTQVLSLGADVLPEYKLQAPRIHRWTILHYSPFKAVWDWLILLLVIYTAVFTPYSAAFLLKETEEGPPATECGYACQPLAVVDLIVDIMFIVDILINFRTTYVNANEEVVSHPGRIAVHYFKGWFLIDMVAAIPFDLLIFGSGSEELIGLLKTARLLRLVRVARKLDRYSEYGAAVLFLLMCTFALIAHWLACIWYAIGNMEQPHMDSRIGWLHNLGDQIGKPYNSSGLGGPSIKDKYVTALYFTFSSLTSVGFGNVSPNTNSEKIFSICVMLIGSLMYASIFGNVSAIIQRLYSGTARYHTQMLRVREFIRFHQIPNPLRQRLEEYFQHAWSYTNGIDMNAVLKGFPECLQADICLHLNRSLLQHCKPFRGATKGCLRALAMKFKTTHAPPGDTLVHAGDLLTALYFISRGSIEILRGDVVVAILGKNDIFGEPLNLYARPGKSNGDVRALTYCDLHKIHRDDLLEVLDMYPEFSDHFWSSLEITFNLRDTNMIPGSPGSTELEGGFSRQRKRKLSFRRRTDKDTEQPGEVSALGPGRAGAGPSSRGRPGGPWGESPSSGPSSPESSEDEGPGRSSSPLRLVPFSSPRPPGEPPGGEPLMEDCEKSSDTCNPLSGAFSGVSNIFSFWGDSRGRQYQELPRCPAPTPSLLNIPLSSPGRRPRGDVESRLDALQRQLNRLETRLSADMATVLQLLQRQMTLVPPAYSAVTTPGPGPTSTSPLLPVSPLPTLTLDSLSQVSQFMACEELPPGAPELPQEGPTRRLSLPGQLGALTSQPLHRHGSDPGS

Row | Structure (SMILES) | hERG current change (%, negative = inhibition) at 10uM
1 | Cc1ccc(C2=NN(S(C)(=O)=O)C(c3cccs3)C2)cc1 (stereo not drawn) | -4.62%
2 | CCCCC(=O)Nc1nnc(-c2ccco2)o1 | -0.241%
3 | CCOC(=O)C(NC(=O)CC)(Nc1ccccc1)C(F)(F)F (stereo not drawn) | 21.9%
4 | CCOC(=O)C1CCN(S(=O)(=O)CCNC(=O)c2ccccc2)CC1 | -2.78%
5 | O=C(O)CCCn1cc(NC(=O)c2ccco2)cn1 | 26.7%
6 | O=C(CN1CCN(C(=O)c2cccc(S(=O)(=O)N3CCCC3)c2)CC1)Nc1ccc(F)cc1 | -61.7%
7 | CN(C)NC1CC(=O)N(c2ccccc2)C1=O (stereo not drawn) | 15.9%
8 | Cc1cc(C(=O)N/N=C/c2ccco2)c2ccccc2n1 | 1.37%
9 | O=C(NCc1ccccc1)C(c1ccco1)N(C(=O)c1cnccn1)c1ccc(F)cc1 (stereo not drawn) | 10.5%
10 | CCn1c(SCc2ccc(C#N)cc2)nnc1-c1ccc(S(=O)(=O)N2CCCCC2)cc1 | -70.7%
11 | Cc1ccc(-c2nnc(N(C)C(=O)c3ccncc3)s2)cn1 | 1.62%
12 | Cl.OCCNc1nc2ccccc2n1CCN1CCCCC1 | -30.4%
13 | Cc1nc2ccccc2c(=O)n1-c1ccc(Cl)cc1Cl | -0.324%
14 | Cc1nonc1OC(C)CNCCNc1ccc([N+](=O)[O-])cc1.Cl (stereo not drawn) | -55.2%
15 | O=C(N/N=C/c1ccc([N+](=O)[O-])cc1)c1cccnc1 | 0.658%
16 | O=C(c1ccc(C(F)(F)F)cc1)C1CCCN(C(=O)c2csnn2)C1 (stereo not drawn) | -22.6%
17 | CCN1CC(CN(C)Cc2nc(-c3ccc(C(F)(F)F)cc3)oc2C)CC1=O (stereo not drawn) | -51.5%
18 | Cc1ccc(S(=O)(=O)N2CCN(C3CC(=O)N(CCc4ccccc4)C3=O)CC2)cc1C (stereo not drawn) | -27.7%
19 | CS(=O)(=O)Nc1cccc(C2=NN(S(=O)(=O)c3ccccc3)C(c3cccs3)C2)c1 (stereo not drawn) | -1.94%
20 | COc1ccccc1CN1CC(C(=O)NCCCc2ccc(F)cc2)CCC1=O (stereo not drawn) | -41%
21 | CCc1nnc(NC(=O)CSc2nnc(C(C)NC(=O)c3ccccc3F)n2C)s1 (stereo not drawn) | 9.22%

Row | Structure (SMILES) | hERG current change (%, negative = inhibition) at 10uM
22 | CCCn1c(SCN2C(=O)c3ccccc3C2=O)nc2cc(Cl)ccc2c1=O | 16.5%
23 | O=C(NCCOc1ccccc1)C1CCC(=O)N(CCc2ccc(Cl)cc2)C1 (stereo not drawn) | -88.2%
24 | N#Cc1ccc(/C=N/NC(=O)c2cccc(S(=O)(=O)N3CCOCC3)c2)cc1 | 13.3%
25 | CC1CCN(CCc2nc3cc(NS(=O)(=O)c4ccccc4)ccc3n2C)CC1 | -65.5%
26 | NC(=O)NC(=O)COC(=O)c1cccc(S(=O)(=O)N2CCCCCC2)c1 | -21.4%
27 | COc1cccc(CC(=O)Nc2nc3ccccc3[nH]2)c1 | 10.7%
28 | CCn1nnnc1SCC(=O)Nc1cc(OC)cc(OC)c1 | 11.8%
29 | COC(=O)c1cc(-c2ccccc2)sc1NC(=O)CN1C(=O)c2ccccc2C1=O | 15.9%
30 | O=C(CCC(=O)c1ccc(Cl)s1)Nc1ncccc1O | -28.2%
31 | COC(=O)c1cc(Br)c(=O)n(Cc2ccncc2)c1 | -1.41%
32 | COc1ccc(S(=O)(=O)N2CCOCC2)cc1NC(=O)c1cccc2c(=O)c(C)c(-c3ccccc3)oc12 | -32.9%
33 | O=C(c1ccco1)N1CCN(C2CC(=O)N(c3ccc(F)c(Cl)c3)C2=O)CC1 (stereo not drawn) | -14.2%
34 | CCO[C@@H]1OC(C(=O)NCc2ccccc2)=C[C@H](C(C)(C)C)[C@H]1CCCO | -10.5%
35 | O=C(NCc1cccc(F)c1)C1CCN(S(=O)(=O)Cc2ccccc2)CC1 | 7.89%
36 | Clc1ccccc1-c1nnc2n1-c1ccccc1SC2 | -3.67%
37 | COc1cc(C(=O)N/N=C/c2ccc(OC(=O)c3ccccc3Cl)c(OC)c2)ccc1O | 13.4%
38 | Cc1nn(Cc2nnc(SCC(=O)Nc3ccc(Cl)cc3)n2C)c(C)c1[N+](=O)[O-] | -22.9%
39 | O=C(NC1CCOCC1)C1CCC(=O)N(Cc2cccc(C(F)(F)F)c2)C1 (stereo not drawn) | 13.7%
40 | O=C(Nc1ccccc1)/C(=C/c1cccnc1)NC(=O)c1ccco1 | -4.49%
41 | CC(C)CC(=O)N1CCN(Cc2ccccc2[N+](=O)[O-])CC1.O=C(O)C(=O)O | -7.35%
42 | Oc1ccc(/C=N/Nc2nccnc2Cl)cc1 | 1.47%

— PMC4336329 (PLoS ONE, 2015)
